Assay results reported in PubChem BioAssay AID488890 (Southern Research Specialized Biocontainment Screening …, 2010).
Several values for one entry are separate records, joined by “and”; a condition that tells them apart may be missing. Equal values may be shown once. In all, about 320,000 compounds went through this assay and about 1,300 (0.41%) were called active. About 3% were inconclusive and are not listed. How the calls were made is not given here. Not all results are given here. Entries with a potency or affinity are not part of this list.

Test: growth inhibition of non-replicating M. tuberculosis (AID 488890);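 further: plate controls were DMSO cells for no effect and high antibiotic wells for full effect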
Conditions: Mycobacterium tuberculosis non-replicating, at 25 µM, stronger effect = higher value

Point of comparison: `Cc1ccc(S(=O)(=O)Nc2ccc(F)cc2)cc1C(=O)N1CCOCC1`, inhibition -12.4%. Against it:
- O=C(NCCC(=O)N(CCc1ccccc1)Cc1ccccc1)c1ccc(Br)cc1 — higher, 22.1%
- Fc1ccc2nc(C(F)(F)F)cc(N3CCOCC3)c2c1 — higher, -5.99%
- COc1cccc2sc(Nc3nc(-c4ccncc4)cs3)nc12 — higher, 31.8%
- COc1cccc2sc(NN)nc12 — higher, -6.89%
- COc1ccc(-c2nnc(Nc3nc4c(OC)cccc4s3)o2)c(OC)c1 — higher, 60.8%
- COc1ccccc1-c1nnc(Nc2nc3c(OC)cccc3s2)o1 — higher, 19%
- O=C1Cc2ccccc2C(=O)N1Cc1ccccc1 — higher, -3.14%
- Cc1cc(C)nc(NC(=O)c2ccc(Br)s2)n1 — higher, 55.2%
- COc1ccc(Cl)cc1NC(=O)CN(C)C(=O)c1ccc(-n2cncn2)cc1 — higher, 0.55%
- Nc1c(-c2ccccc2)cnn1-c1ccccc1 — higher, -6.23%
- CC(=O)NC(=O)c1ccc(-c2ccc(Cl)cc2)o1 — higher, 57.6%
- O=C(Nc1cccnc1)c1ccc(-c2cc(Cl)ccc2Cl)o1 — higher, -8.82%
- O=C(NNC(=O)c1ccccc1O)c1ccc(-c2ccc([N+](=O)[O-])cc2)o1 — lower, -16.6%
- COC(=O)c1sccc1-c1ccc(C(=O)Nc2cccnc2)o1 — higher, -4.8%
- O=C(Nc1cccnc1)c1cc(-c2ccc(Cl)cc2)on1 — higher, 71%
- CCOC(=O)c1cccc(NC(=O)c2cccnc2)c1 — higher, -4.27%
- CCN(CC(=O)Nc1c(F)cccc1F)C(=O)CNC(=O)c1ccc2ccccc2c1 — higher, 18.6%
- CN(C)S(=O)(=O)c1cccc(C(=O)NC(=S)N(CCC#N)Cc2cccnc2)c1 — higher, 42.5%
- COCC(=O)N1CCC(Oc2ccc(C(=O)N3CCCCCC3)cc2)CC1 — higher, -1.31%
- COc1ccc(-c2sc3ccccc3c2-c2ccc(O)cc2)cc1 — higher, 17.4%
- COc1ccc(NC(=O)CN(C)S(=O)(=O)c2ccc3c(c2)CCCN3C(C)=O)cc1 — higher, -3.38%
- Cc1onc(C(=O)N2CCC(Cc3ccccc3)CC2)c1[N+](=O)[O-] — higher, -6.71%
- CCOC(=O)CSc1nc2c(sc(=S)n2-c2ccc(CC)cc2)c(=O)[nH]1 — higher, 48.4%
- COc1ccc(NC(=O)CNc2ccccc2N2CCCC2=O)cc1S(=O)(=O)N1CCOCC1 — higher, 13.9%
- Cn1cccc1CC(=O)N/N=C/c1cc([N+](=O)[O-])ccc1Cl — higher, 14.2%
- COC(=O)c1ccc(-c2ccc(C(c3c(C)[nH][nH]c3=O)c3c(C)[nH][nH]c3=O)o2)cc1 — higher, 36.5%
- Cc1[nH][nH]c(=O)c1C(c1ccc(-c2cccc(C(=O)O)c2)o1)c1c(C)[nH][nH]c1=O — higher, -6.98%
- Cc1c(NC(=S)NC(NC(=O)C(C)(C)C)C(Cl)(Cl)Cl)c(=O)n(-c2ccccc2)n1C (centres undefined) — higher, 1.72%
- O=C1OCC(CO)(CO)N=C1NNc1ccccc1[N+](=O)[O-] — higher, 4.31%
- Cc1ccc(C(=O)N/N=C\c2ccc(-c3ccc(Cl)c(Cl)c3)o2)cn1 — higher, 16.6%
- CCC(=O)N/N=C/c1ccc(-c2ccc([N+](=O)[O-])cc2)o1 — higher, 74.5%
- Cc1ccc(C(=O)N/N=C/c2ccc(-c3cccc(Cl)c3)o2)cn1 — higher, -3.58%
- CC1(CC(=O)N/N=C/c2ccc(-c3ccc(Cl)cc3)o2)OCCO1 — higher, 69.5%
- O=C(CN1CCOCC1)N/N=C/c1ccc(-c2ccc(C(=O)O)cc2)o1 — higher, 2.35%
- O=C(CN1CCOCC1)N/N=C/c1ccc(-c2cccc(Cl)c2Cl)o1 — higher, 20.1%
- CN(C)c1ccc(C(=O)N/N=C/C23CC[C@@H](O)CC2(O)CC[C@@H]2[C@@H]3CCC3(C)C(C4=CC(=O)OC4)CCC23O)cc1 (some centres undefined) — higher, -3.55%
- CCOC(=O)c1cc(C)n(-n2cnnc2)c1C — higher, -3.13%
- COc1ccc2c(c1)nc(SCC(=O)C(C)(C)C)n2C — higher, 7.17%
- COc1ccc(N=C(C)C2=C(O)c3ccccc3C2=O)cc1 — higher, 21%
- N#CC(=NCc1cccnc1)C1=C(O)c2ccccc2C1=O — higher, 16.1%
- COC(=O)C1=C(C)N(CCCC(=O)O)C(=O)NC1c1ccc(OC)cc1 (centres undefined) — higher, -3.65%
- CCOc1ccc(N2C(=O)CNC2=S)cc1 — higher, 27.5%
- CCOc1ccc(N2CC(=O)N(c3ccc(OCC)cc3)CC2=O)cc1 — higher, 2.08%
- CN(C(=O)c1ccccc1C(=O)OCC(=O)NCc1cccs1)C1CCCCC1 — higher, -0.2%
- O=C(c1ccc(Br)o1)N1CCN(c2ccc(F)cc2)CC1 — higher, 66.9%
- CN(C)C(=O)c1cccn1-c1ncc(C(F)(F)F)cc1Cl — higher, -7.62%
- COc1ccccc1-n1c(-c2ccccc2Br)nc2ccccc2c1=O — higher, 5.34%
- O=c1c2ccccc2nc(-c2ccccc2)n1-c1ccccc1O — higher, 49.7%
- O=C(CCC(=O)N1CCN(c2ccc(F)cc2)CC1)c1ccc(Cl)cc1 — higher, 37.7%
- Cc1c(Cl)cccc1NC(=O)C1CCCN(S(C)(=O)=O)C1 (centres undefined) — higher, 1.51%
- Cc1ccc(S(=O)(=O)N2CCCCC2)cc1NC(=O)COC(=O)C1=COCCO1 — higher, -3.36%
- CC(=O)c1c(O)cc(C(C)C)n(-c2ccccc2)c1=O — higher, 6.76%
- C=CCNC(=O)N[C@@H](CCSC)C(=O)OC — higher, -9.43%
- O=C(COC(=O)c1n[nH]c2ccccc12)NCCc1ccc(Cl)cc1 — higher, 18.4%
- CCCn1c(CNC(=O)Cc2ccccc2)nc2ccccc21 — higher, -2.66%
- CCCn1c(CNc2ccc(Br)cc2)nc2ccccc21 — higher, 66.1%
- Cn1c(CNc2ccc(O)cc2)nc2ccccc21 — higher, 73.1%
- Cc1ccccc1NCc1nc2ccccc2n1C — higher, 34.2%
- COc1ccc(S(=O)(=O)N2CCC(C(=O)N3CCCCC3)CC2)cc1 — higher, -4.95%
- O=C(CNC(=O)c1cccs1)NCC(=O)OCc1ccccc1Br — higher, 20.5%
- COc1cc(OC)nc(-n2ncc(OC)c(Br)c2=O)n1 — higher, -12%
- COC(=O)c1cnn(-c2nc(OC)cc(OC)n2)c1C — higher, -11.5%
- COc1cc(C(=O)ON=C2C3CC4CC(C3)CC2C4)cc(OC)c1OC — higher, 46.9%
- COc1ccc(-c2nc(CSCC(=O)N3CCN(C(=O)c4ccco4)CC3)c(C)o2)cc1OC — lower, -16.5%
- CCOC(=O)C1(CCOc2ccccc2)CCN(C(=O)CCSC)CC1 — higher, 10.9%
- COc1cccc(/C=C2/SC(=S)N(CCC(=O)N3CCOCC3)C2=O)c1 — higher, 46.5%
- O=C(CCN1C(=O)/C(=C\c2ccccc2Cl)SC1=S)N1CCN(c2ccccc2)CC1 — higher, 73.2%
- COc1cccc(/C=C2\SC(=S)N(CCCC(=O)N3CCCCC3)C2=O)c1 — higher, 79%
- CN1CCN(C(=O)CCN2C(=O)/C(=C/c3ccccc3Cl)SC2=S)CC1 — higher, 18.9%
- O=C(c1ccco1)N1CCN(C(=O)c2ccc(COc3ccc(Cl)cc3Cl)o2)CC1 — higher, 11.7%
- CS(=O)(=O)c1ccc2nc(NC(=O)CN3C(=O)C4CC=CCC4C3=O)sc2c1 (centres undefined) — higher, -9.69%
- COC(=O)c1ccc(N2NC(=O)/C(=C/c3cc(OC)c(OC)c(OC)c3)C2=O)cc1 — higher, 13.4%
- C=CCn1c(O)c(N=NC(=O)c2ccc3c(c2)OCO3)c2ccccc21 — higher, 11.7%
- Cc1cc(C)n2nc(CNS(=O)(=O)c3ccc(CC(C)C)cc3)nc2n1 — higher, 7.85%
- O=C(NC1CC1)C1CC(=O)N(C2CCCCC2)C1 (centres undefined) — higher, -5.51%
- CC(NC(=O)CSc1nnc(-c2cc3cc(Cl)ccc3o2)n1C)c1ccccc1 (centres undefined) — higher, 16.7%
- CNC(C)C#Cc1ccc2c(=O)c3c(OC)cccc3oc2c1 (centres undefined) — higher, 42.6%
- CNC(C)C#Cc1ccc2oc3cccc(OC)c3c(=O)c2c1 (centres undefined) — higher, 57.7%
- CCOc1ccc(S(=O)(=O)N2CCC(C(=O)N3CCCCCC3)CC2)cc1C — higher, 21.6%
- O=[N+]([O-])c1ccc(N2CCCCC2)cc1SCCO — higher, 7.65%
- CC(=O)Nc1ccc(NC(=O)c2ccc(CN3CCc4ccccc4C3)cc2)cc1 — higher, 28.5%
- CC(C)NC(=O)c1ccc(CN2CCc3ccccc3C2)cc1 — lower, -40%
- CCOC(=O)C1=C(C)Nc2sc(C(=O)c3ccc(OC)cc3)c(N)c2C1c1ccc(C(=O)OC)cc1 (centres undefined) — higher, 26.4%
- CCCCCC(=O)NC(=S)Nc1cccc(-c2nc3ncccc3o2)c1 — lower, -12.6%
- COC(=O)c1ccc(C)c(NC(=O)CSc2nc3[nH]c(=O)cc(O)c3s2)c1 — higher, 11.9%
- COc1cccc(C(=O)OCC(=O)N2CCc3ccccc3C2)c1 — higher, 43.9%
- Nc1ccc(C(=O)OCC(=O)N2CCc3ccccc3C2)cc1[N+](=O)[O-] — higher, 39%
- COc1cccc(-c2nc(-c3ccccc3)c(-c3ccccc3)[nH]2)c1OCC(=O)O — higher, 4.59%
- O=[N+]([O-])c1cc(C(F)(F)F)ccc1NC1CCN(Cc2ccccc2)CC1 — higher, 52.5%
- FC(F)Sc1ccc(-n2c(-c3ccc(Cl)cc3)c[n+]3c2CCC3)cc1 — higher, -0.67%
- CCOc1ccc(C(=O)NCc2ccncc2)cc1OCC — higher, -10.7%
- NS(=O)(=O)c1ccc(OC(=O)CNC(=O)OCc2ccccc2)cc1 — higher, 6.9%
- Cc1ccc(S(=O)(=O)N2CCN(C(=O)c3c(-c4ccccc4)noc3C)CC2)cc1C — higher, 8.79%
- O=C(O)COc1ccc(Br)cc1CP(=O)(c1ccccc1)c1ccccc1 — higher, -5.1%
- CCOC(=O)c1c(C)nn(-c2ncccc2NC(=O)NC(C)C)c1C — lower, -15.3%
- c1ccc(-c2cn(-c3ccccc3)c3[n+]2CCCS3)cc1 — higher, -2.11%
- CCn1cc(C(=O)NC(=S)Nc2ccccc2[N+](=O)[O-])cn1 — higher, 26.2%
- COCCNC(=O)C(c1ccc(O)cc1)N(Cc1cccs1)C(=O)CCC(=O)Nc1ccccn1 (centres undefined) — higher, 7.81%
- CCn1c(SCc2ccc([N+](=O)[O-])cc2)nnc1C(C)NC(=O)c1ccccc1Br (centres undefined) — higher, -7.9%
- COc1ccc(CNC(=O)c2cc3c(C)nc4ccccc4c3o2)c(OC)c1 — higher, 31.7%
- O=C(OCC1CC(c2ccccc2)=NO1)c1ccc(Cl)cc1 (centres undefined) — higher, 25.9%
- COC(=O)C1CC(c2ccc(Cl)cc2)=NO1 (centres undefined) — higher, 10.9%
- CC(NS(=O)(=O)c1ccc2c(c1)oc(=O)n2C)c1ccccc1 (centres undefined) — higher, -7.19%
- CC1Oc2ccccc2N(CC(=O)NC2CCCCC2)C1=O (centres undefined) — lower, -12.6%
- COc1ccc(S(=O)(=O)N=Nc2c(O)[nH]c3ccccc23)cc1 — higher, 2.14%
- O=C(Nc1cccc(Br)c1)c1ccc(OC2CSC2)cc1 — higher, 79.7%
- O=C(NCCNC(=O)c1cccc(O)c1)c1cccc(O)c1 — lower, -13.5%

With `Cc1ccc(-c2cn(-c3ccccc3)c3[n+]2CCCS3)cc1` the inhibition was 9.74% and -19.1%.
